# Results reported in PubChem BioAssay (EPA / NIEHS).
# Inconclusive results are not listed. Activity calls are given as the source filed them. The calls were made as follows, unless noted: active = hit-call score of the fitted dose curve at least 0.9, where 1 is the maximum; inconclusive = response in the unintended direction; inactive = score below 0.9.
# Legend:
# [1] = Tanguay_ZF_120hpf_PIG_legacy: (Legacy) Oregon State University Tanguay Lab 120 Hour Post-fertilization zebrafish Assay for Pigmentation Malformation (AID 2283650)
# Method in brief: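 Endpoint is incidence of abnormal pigmentation at 120 hpf in dechorionated 5D zebrafish exposed singly from 6 hpf at 28C, DMSO vehicle at 0.64%. Embryos dying by 24 or 120 hpf are excluded from scoring.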
# [2] = Tanguay_ZF_120hpf_CIRC_legacy: (Legacy) Oregon State University Tanguay Lab 120 Hour Post-fertilization zebrafish Assay for Circulatory Malformation (AID 2283651)
# Method in brief: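 Embryos are dechorionated at 4 hpf, plated one per well at 6 hpf, then held under static exposure at 28C until 120 hpf. Malformations are recorded as binary calls; mortality excludes other endpoints.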
# [3] = Tanguay_ZF_120hpf_SWIM_legacy: (Legacy) Oregon State University Tanguay Lab 120 Hour Post-fertilization zebrafish Assay for Swim Bladder Malformation (AID 2283654);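 also: swim bladder malformation in each larva scored yes or no under brightfield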
# Method in brief: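 Static waterborne exposure of single dechorionated Tropical 5D zebrafish embryos, 6–120 hpf, 28C, 0.64% DMSO final. Read-out: swim bladder malformation, present/absent, relative to DMSO negative control; trimethyltin chloride 5uM served as positive control.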
# [4] = Tanguay_ZF_120hpf_TRUN_legacy: (Legacy) Oregon State University Tanguay Lab 120 Hour Post-fertilization zebrafish Assay for Truncated Body (AID 2283655)
# Method in brief: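 Single dechorionated zebrafish embryos received test chemical from 6 hpf in 0.64% DMSO, kept at 28C. At 120 hpf, brightfield inspection noted any truncated body.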
# [5] = Tanguay_ZF_120hpf_NC_legacy: (Legacy) Oregon State University Tanguay Lab 120 Hour Post-fertilization zebrafish Assay for Notochord and Tail Malformation (AID 2283656)
# Method in brief: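 Binary scoring of notochord distortion by brightfield microscopy; embryos dying were not scored. Wild-type Tropical 5D embryos, chorion removed, exposed singly and statically from 6 to 120 hpf, 28C, sealed, 0.64% DMSO.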
# [6] = read-out: ABC Transporter (ABCB1), ABCB1 (gene 5243); test: CLD_ABCB1_6hr: CellzDirect (CLD) Gene Expression Assay for ABC Transporter (ABCB1) at 6 hours (AID 2283659);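 also: hits raise ABCB1 transcript above the DMSO vehicle baseline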
# Method in brief: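 ABCB1 transcript measured by quantitative nuclease protection assay, chemiluminescent read-out, 6 h after dosing human hepatocyte cultures (0.2% DMSO vehicle, daily redosing). Activity fitted as increase over DMSO baseline; cytotoxicity flagged by phase-contrast morphology.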
# [7] = read-out: xenobiotic metabolism (CYP1A1), CYP1A1 (gene 1543); test: CLD_CYP1A1_6hr: CellzDirect (CLD) Gene Expression Assay for xenobiotic metabolism (CYP1A1) at 6 hours (AID 2283661);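 as to AC50: potency for transcript induction above DMSO vehicle baseline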
# Method in brief: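 Read-out 6 h post-dose: qNPA chemiluminescent quantitation of transcript induction against 0.2% DMSO. Cells were cultured primary human hepatocytes from two separate donor preparations; phase-contrast morphology annotated apparent cytotoxicity.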
# [8] = read-out: organic anion transporter (SLCO1B1), SLCO1B1 (gene 10599); test: CLD_SLCO1B1_6hr: CellzDirect (CLD) Gene Expression Assay for organic anion transporter (SLCO1B1) at 6 hours (AID 2283668);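 also: active means mRNA induction above DMSO baseline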
# Method in brief: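 SLCO1B1 mRNA induction measured 6 h after dosing by quantitative nuclease protection with chemiluminescent read-out, in human primary hepatocyte cultures given chemicals at several concentrations (vehicle 0.2% DMSO). Increase over DMSO baseline fitted; morphology-based cytotoxicity annotated yes/no.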
# [9] = read-out: glucuronosyltransferase (UGT1A1), UGT1A1 (gene 54658); test: CLD_UGT1A1_6hr: CellzDirect (CLD) Gene Expression Assay for glucuronosyltransferase (UGT1A1) at 6 hours (AID 2283672)
# Method in brief: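 UGT1A1 mRNA induction, read by quantitative nuclease protection assay, 6 h after dosing primary human hepatocytes (two donors, 0.2% DMSO vehicle). Gain of signal fitted relative to vehicle.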
# [10] = read-out: ABC Transporter (ABCB11), ABCB11 (gene 8647); test: CLD_ABCB11_6hr: CellzDirect (CLD) Gene Expression Assay for ABC Transporter (ABCB11) at 6 hours (AID 2283675);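 also: hits raise ABCB11 mRNA level so AC50 marks induction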
# Method in brief: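 Read-out was ABCB11 mRNA gain of signal by quantitative nuclease protection assay, relative to 0.2% DMSO vehicle, 6 h post-dose. Cells were primary human hepatocytes from two donors, treated across multiple concentrations; phase-contrast cytotoxicity noted yes/no.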
# [11] = tested on: Thyroperoxidase (TPO), gene 54314; test: CCTE_Simmons_AUR_rTPO: CCTE's Amplex UltraRed Assay for Thyroperoxidase (TPO) Inhibition, Simmons Lab (AID 2283662);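 also: potency for loss of signal meaning inhibition of peroxidase activity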
# Method in brief: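 Rat thyroid microsomes (5 ug protein) were incubated with test compound (8 concentrations, 5 nM–87.5 uM final, 0.5% DMSO), 25 uM Amplex UltraRed and 300 uM H2O2 in 200 mM phosphate buffer for 30 min at 37C in the dark; fluorescence read at 544/590 nm.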
# [12] = CCTE_Simmons_CellTiterGLO_HEK293T: Viability Assessment in CCTE's Assays for Thyroperoxidase (TPO) Inhibition, Simmons Lab (AID 2283665);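 as to AC50: cells exposed to compound for 24 h before readout; actives reduce ATP signal below DMSO vehicle meaning cytotoxicity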
# Method in brief: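 Cells were seeded overnight, then exposed to an eight-point series up to 87.5 uM final for 24 hours. CellTiter-Glo reagent was added and luminescence read after 20 min, giving ATP-based viability versus DMSO.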
# [13] = read-out: sulfotransferase (SULT2A), SULT2A1 (gene 6822); test: CLD_SULT2A_6hr: CellzDirect (CLD) Gene Expression Assay for sulfotransferase (SULT2A) at 6 hours (AID 2283669);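 also: hits raise transcript level above the DMSO vehicle baseline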
# Method in brief: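 Measured 6 h after dosing, SULT2A1 mRNA in human hepatocyte lysates was quantified by S1 nuclease protection with chemiluminescent detection. Increases fitted against 0.2% DMSO vehicle baseline; phase-contrast cytotoxicity recorded yes/no.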
# [14] = read-out: alkyl and aryl transferase (GSTA2), GSTA2 (gene 2939); test: CLD_GSTA2_6hr: CellzDirect (CLD) Gene Expression Assay for alkyl and aryl transferase (GSTA2) at 6 hours (AID 2283666)
# Method in brief: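 GSTA2 transcript induction at 6 h, quantified by nuclease protection (qNPA) with chemiluminescent detection, in human liver primary hepatocytes exposed to several compound concentrations with 0.2% DMSO as baseline; phase-contrast morphology annotated apparent cytotoxicity.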
# [15] = Tanguay_ZF_120hpf_TR_legacy: (Legacy) Oregon State University Tanguay Lab 120 Hour Post-fertilization zebrafish Assay for Touch Response (AID 2283667)
# Method in brief: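 Readout is presence or absence of touch response in 120 hpf zebrafish larvae, assessed by brightfield observation after continuous static exposure at 28C. Final vehicle was 0.64% (vol/vol) DMSO.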
# [16] = read-out: xenobiotic metabolism (CYP1A1), CYP1A1 (gene 1543); test: CLD_CYP1A1_24hr: CellzDirect (CLD) Gene Expression Assay for xenobiotic metabolism (CYP1A1) at 24 hours (AID 2283673);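 also: CYP1A1 mRNA level by quantitative nuclease protection with chemiluminescence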
# Method in brief: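 Transcript levels were read at 24 h by qNPA chemiluminescence in human liver primary cells. Cells got daily fresh dosing at multiple concentrations (vehicle 0.2% DMSO). Induction fitted upward against DMSO; phase-contrast cytotoxicity annotated.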
# [17] = read-out: solute carrier (SLC10A1), SLC10A1 (gene 6554); test: LTEA_HepaRG_SLC10A1: Life Technologies and Expression Analysis (LTEA) Assay for solute carrier (SLC10A1) using HepaRG (AID 2283657; active = hit-call score of the fitted dose curve at least 0.9, where 1 is the maximum; inactive = score below 0.9); details: mRNA level, 48 h; actives raise or lower the signal
# Method in brief: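 Cryopreserved HepaRG cells are thawed, plated and cultured 48 h; medium is then switched to serum-free induction medium and chemicals added (8 points, max 100 uM, 0.5% DMSO). After 48 h, RNA is isolated and SLC10A1 quantified by qRT-PCR.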
# [18] = read-out: matrix metalloproteinase-1 (MMP1), MMP1 (gene 4312); test: LTEA_HepaRG_MMP1: Life Technologies and Expression Analysis (LTEA) Assay for matrix metalloproteinase-1 (MMP1) using HepaRG (AID 2283658; active = hit-call score of the fitted dose curve at least 0.9, where 1 is the maximum; inactive = score below 0.9); details: mRNA level, 48 h; actives raise or lower the signal
# Method in brief: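 In this screen, human liver HepaRG cultures receive each chemical in duplicate for 48 h (top 100 uM, 0.5% DMSO). MMP1 expression is then quantified by TaqMan qRT-PCR with ACTB/GAPDH/POLR2A normalization.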
# [19] = read-out: Cytochrome P450 (CYP24A1_1), CYP24A1 (gene 1591); test: LTEA_HepaRG_CYP24A1_1: Life Technologies and Expression Analysis (LTEA) Assay for Cytochrome P450 (CYP24A1_1) using HepaRG (AID 2283671; active = hit-call score of the fitted dose curve at least 0.9, where 1 is the maximum; inactive = score below 0.9); details: mRNA level, 48 h; actives raise or lower the signal
# Method in brief: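 Cultures of human HepaRG were treated in duplicate for 48 h (0.5% DMSO vehicle, highest dose 100 uM). CYP24A1 mRNA by qRT-PCR, normalized to ACTB, GAPDH, POLR2A.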
smiles,measurement,setting,value
O=C(O)C(F)(F)C(F)(F)C(F)(F)C(F)(F)C(F)(F)C(F)(F)C(F)(F)F,outcome,[1],inactive
same,outcome,[2],inactive
same,outcome,[3],inactive
same,outcome,[4],inactive
same,outcome,[5],inactive
same,outcome,[6],inactive
same,outcome,[7],inactive
same,outcome,[8],inactive
same,outcome,[9],inactive
same,outcome,[10],inactive
CNC(=O)/C=C(\C)OP(=O)(OC)OC,outcome,[1],inactive
same,outcome,[2],inactive
same,outcome,[3],inactive
same,outcome,[4],inactive
same,outcome,[5],inactive
same,outcome,[6],inactive
same,outcome,[7],inactive
same,AC50,[11],39.1 µM (active)
same,outcome,[12],inactive
same,outcome,[8],inactive
same,outcome,[13],inactive
same,outcome,[10],inactive
N#CN,outcome,[1],inactive
same,outcome,[2],inactive
same,outcome,[3],inactive
same,outcome,[4],inactive
same,outcome,[6],inactive
same,outcome,[7],inactive
same,AC50,[11],2.93 µM (active)
same,outcome,[12],inactive
same,outcome,[14],inactive
same,outcome,[8],inactive
same,outcome,[13],inactive
same,outcome,[10],inactive
CC(C)(C)C(O)/C(=C\c1ccc(Cl)cc1Cl)n1cncn1 (stereo not drawn),outcome,[1],inactive
same,outcome,[2],inactive
same,outcome,[3],inactive
same,outcome,[4],inactive
same,outcome,[6],inactive
same,AC50,[7],1.89 µM (active)
same,outcome,[14],inactive
same,outcome,[13],inactive
CNC(=O)CSP(=S)(OC)OC,outcome,[2],inactive
same,outcome,[3],inactive
same,outcome,[5],inactive
same,AC50,[7],0.275 µM (active)
same,AC50,[11],7.2 µM (active)
same,outcome,[12],inactive
same,outcome,[14],inactive
same,outcome,[8],inactive
same,outcome,[10],inactive
COC(=O)c1ccccc1S(=O)(=O)NC(=O)Nc1nc(C)nc(OC)n1,outcome,[6],inactive
same,AC50,[7],20 µM (active)
same,outcome,[8],inactive
same,outcome,[10],inactive
CCC(C)(NC(=O)c1cc(Cl)c(C)c(Cl)c1)C(=O)CCl (stereo not drawn),outcome,[2],inactive
same,outcome,[3],inactive
same,outcome,[4],inactive
same,outcome,[5],inactive
same,outcome,[6],inactive
same,outcome,[7],inactive
same,outcome,[14],inactive
same,outcome,[8],inactive
same,outcome,[13],inactive
same,outcome,[10],inactive
CCOc1nc(NC)nc(NC(=O)NS(=O)(=O)c2ccccc2C(=O)OC)n1,outcome,[6],inactive
same,outcome,[7],inactive
same,outcome,[14],inactive
same,outcome,[8],inactive
same,outcome,[13],inactive
[2H]C1([2H])[n+]2ccccc2-c2cccc[n+]2C1([2H])[2H],outcome,[14],inactive
same,outcome,[8],inactive
same,outcome,[10],inactive
CNC(=O)Oc1cccc(N=CN(C)C)c1,outcome,[4],inactive
same,outcome,[5],inactive
same,outcome,[7],inactive
same,AC50,[11],19.8 µM (active)
same,outcome,[12],inactive
same,outcome,[14],inactive
same,outcome,[13],inactive
same,outcome,[10],inactive
CCN(CC)C(=O)SCc1ccc(Cl)cc1,outcome,[1],inactive
same,outcome,[2],inactive
same,outcome,[3],inactive
same,outcome,[5],inactive
same,outcome,[6],inactive
same,outcome,[7],inactive
same,outcome,[14],inactive
same,outcome,[15],inactive
same,outcome,[8],inactive
same,outcome,[13],inactive
same,outcome,[10],inactive
O=C(O)COc1ccc(Cl)cc1Cl,outcome,[1],inactive
same,outcome,[2],inactive
same,outcome,[4],inactive
same,outcome,[5],inactive
same,outcome,[6],inactive
same,AC50,[7],0.459 µM (active)
same,outcome,[14],inactive
same,outcome,[16],inactive
O=C1c2ccccc2C(=O)N1SC(Cl)(Cl)Cl,outcome,[1],inactive
same,outcome,[3],inactive
same,outcome,[4],inactive
same,outcome,[5],inactive
same,outcome,[17],inactive
same,outcome,[18],inactive
same,outcome,[6],inactive
same,AC50,[11],27.3 µM (active)
same,AC50,[12],9.19 µM (active)
same,outcome,[8],inactive
same,outcome,[19],inactive
same,outcome,[10],inactive
C[C@H]1[C@H](c2ccc(Cl)cc2)SC(=O)N1C(=O)NC1CCCCC1,outcome,[1],inactive
same,outcome,[3],inactive
same,outcome,[4],inactive
same,outcome,[5],inactive
same,outcome,[6],inactive
same,outcome,[7],inactive
same,outcome,[14],inactive
same,outcome,[13],inactive
same,outcome,[10],inactive
CCC(C)(C)C(=O)OC1=C(c2ccc(Cl)cc2Cl)C(=O)OC12CCCCC2,outcome,[1],inactive
same,outcome,[2],inactive
same,outcome,[3],inactive
same,outcome,[4],inactive
same,outcome,[6],inactive
same,outcome,[14],inactive
same,outcome,[10],inactive
